# Laboratory results: paper PMC7862700, “An all-to-all approach to the identification of sequence-specific readers for epigenetic DNA modifications on cytosine”
# Legend:
# Assay in all cases: DAPPL (digital affinity profiling via proximity ligation, sequencing); 10 mM Tris-HCl pH 7.5, 50 mM NaCl, 1 mM DTT, 4% glycerol, room temperature, 30 min; GST-TFs on glutathione beads, 16-mer random dsDNA library, 0.1% formaldehyde crosslink after washing; high values mean tight binding
# Conditions in all cases: protein: recombinant; tags: N-terminal GST; dsDNA, one strand shown
# [1] = biological target: T1, FLI1 (Homo sapiens, UniProt Q01543 1-452)
# T1 sequence: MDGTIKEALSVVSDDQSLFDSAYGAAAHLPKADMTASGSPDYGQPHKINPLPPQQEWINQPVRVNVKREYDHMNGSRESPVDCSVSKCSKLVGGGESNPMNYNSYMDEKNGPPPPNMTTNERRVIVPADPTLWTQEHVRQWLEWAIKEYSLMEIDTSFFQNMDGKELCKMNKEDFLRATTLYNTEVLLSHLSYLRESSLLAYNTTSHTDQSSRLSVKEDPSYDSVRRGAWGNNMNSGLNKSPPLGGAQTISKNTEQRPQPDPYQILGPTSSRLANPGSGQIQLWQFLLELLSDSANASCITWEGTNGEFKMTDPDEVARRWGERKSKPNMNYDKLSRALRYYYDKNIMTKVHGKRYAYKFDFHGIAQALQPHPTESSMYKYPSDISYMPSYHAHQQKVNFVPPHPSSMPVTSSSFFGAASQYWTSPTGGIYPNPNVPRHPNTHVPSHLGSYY
# Procedure, shortened: (§1)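 Binding signal is defined as a hexamer's read frequency for one factor over its frequency for the tag-only sample. To obtain reads, GST-fused human transcription factors were expressed in yeast, captured on glutathione beads, barcoded with DNA and pooled with that sample. Pools met 200 nmole of a 16-mer random double-stranded DNA library in Tris/NaCl/DTT/glycerol buffer for 30 min at room temperature before washing, 0.1% formaldehyde crosslinking, proximity ligation (BsaI/T4 ligase, 1 h, 37 °C), PCR and Illumina NextSeq500 sequencing.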
# [2] = biological target: T2, ELK1 (Homo sapiens, UniProt P19419 1-428)
# T2 sequence: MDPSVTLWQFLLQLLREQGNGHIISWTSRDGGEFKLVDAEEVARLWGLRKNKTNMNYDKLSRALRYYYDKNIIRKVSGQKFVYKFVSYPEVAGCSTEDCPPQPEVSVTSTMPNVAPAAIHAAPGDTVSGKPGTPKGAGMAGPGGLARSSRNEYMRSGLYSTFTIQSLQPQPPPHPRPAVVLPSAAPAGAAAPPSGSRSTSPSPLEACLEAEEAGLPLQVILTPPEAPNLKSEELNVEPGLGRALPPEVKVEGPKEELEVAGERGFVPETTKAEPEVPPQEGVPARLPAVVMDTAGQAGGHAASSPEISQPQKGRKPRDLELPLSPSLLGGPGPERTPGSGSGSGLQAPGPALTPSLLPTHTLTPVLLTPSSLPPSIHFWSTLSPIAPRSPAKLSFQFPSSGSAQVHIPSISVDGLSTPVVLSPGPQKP
# Procedure, shortened: as §1
# [3] = biological target: T3, ERG (Homo sapiens, UniProt P11308 1-479)
# T3 sequence: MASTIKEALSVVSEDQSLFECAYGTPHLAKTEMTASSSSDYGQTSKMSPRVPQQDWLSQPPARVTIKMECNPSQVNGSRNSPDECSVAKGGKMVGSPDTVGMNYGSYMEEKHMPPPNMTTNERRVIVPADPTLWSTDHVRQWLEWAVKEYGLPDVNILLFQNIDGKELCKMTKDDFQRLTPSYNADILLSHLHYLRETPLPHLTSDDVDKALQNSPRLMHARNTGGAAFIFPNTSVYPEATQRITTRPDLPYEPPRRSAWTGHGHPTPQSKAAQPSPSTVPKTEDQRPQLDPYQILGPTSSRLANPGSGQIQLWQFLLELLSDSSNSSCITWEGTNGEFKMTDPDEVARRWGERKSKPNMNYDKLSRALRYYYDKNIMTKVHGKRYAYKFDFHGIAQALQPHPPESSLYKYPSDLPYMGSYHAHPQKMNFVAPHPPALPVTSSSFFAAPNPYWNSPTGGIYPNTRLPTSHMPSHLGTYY
# Procedure, shortened: as §1
# [4] = biological target: T4, EHF (Homo sapiens, UniProt Q9NZC4 1-300)
# T4 sequence: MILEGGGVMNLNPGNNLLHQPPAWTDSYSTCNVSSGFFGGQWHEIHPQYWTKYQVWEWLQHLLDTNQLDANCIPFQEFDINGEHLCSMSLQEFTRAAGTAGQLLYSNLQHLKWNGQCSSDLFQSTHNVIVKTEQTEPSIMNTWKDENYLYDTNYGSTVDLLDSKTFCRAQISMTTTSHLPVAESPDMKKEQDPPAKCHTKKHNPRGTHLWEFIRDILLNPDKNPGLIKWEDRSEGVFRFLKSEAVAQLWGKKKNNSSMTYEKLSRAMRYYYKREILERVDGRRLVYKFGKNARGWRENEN
# Procedure, shortened: as §1
# [5] = biological target: SPIB (Homo sapiens, UniProt Q01892 1-262)
# Procedure, shortened: as §1
# [6] = biological target: T5, FEV (Homo sapiens, UniProt Q99581 1-238)
# T5 sequence: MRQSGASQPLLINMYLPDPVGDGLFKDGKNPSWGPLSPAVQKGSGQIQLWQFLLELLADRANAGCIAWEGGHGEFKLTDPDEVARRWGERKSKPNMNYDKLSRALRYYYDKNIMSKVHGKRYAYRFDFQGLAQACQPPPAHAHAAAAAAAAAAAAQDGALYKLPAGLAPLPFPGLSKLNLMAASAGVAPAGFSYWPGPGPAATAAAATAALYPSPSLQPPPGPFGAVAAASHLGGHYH
# Procedure, shortened: as §1
# [7] = biological target: T6, SPIC (Homo sapiens, UniProt Q8N5J4 1-248)
# T6 sequence: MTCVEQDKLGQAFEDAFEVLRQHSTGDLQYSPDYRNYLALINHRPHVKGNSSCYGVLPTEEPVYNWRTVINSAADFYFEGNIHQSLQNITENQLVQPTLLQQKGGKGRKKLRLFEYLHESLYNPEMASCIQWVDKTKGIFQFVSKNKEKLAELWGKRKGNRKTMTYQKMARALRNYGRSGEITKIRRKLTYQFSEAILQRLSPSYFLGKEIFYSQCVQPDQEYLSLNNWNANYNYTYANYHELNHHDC
# Procedure, shortened: as §1
# [8] = biological target: T7, ELK4 (Homo sapiens, UniProt P28324-2 1-405)
# T7 sequence: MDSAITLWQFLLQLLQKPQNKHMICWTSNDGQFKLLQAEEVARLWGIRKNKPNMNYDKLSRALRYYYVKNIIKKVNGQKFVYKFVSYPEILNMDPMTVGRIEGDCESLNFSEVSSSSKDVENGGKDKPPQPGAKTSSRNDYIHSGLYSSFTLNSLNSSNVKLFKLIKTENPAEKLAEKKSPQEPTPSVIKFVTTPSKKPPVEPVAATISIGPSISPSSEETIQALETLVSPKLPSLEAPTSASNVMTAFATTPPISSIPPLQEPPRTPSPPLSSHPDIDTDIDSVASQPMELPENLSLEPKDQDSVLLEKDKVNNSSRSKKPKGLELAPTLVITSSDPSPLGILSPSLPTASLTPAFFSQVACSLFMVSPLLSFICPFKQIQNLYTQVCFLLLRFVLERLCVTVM
# Procedure, shortened: as §1
# [9] = biological target: T8, ETV7 (Homo sapiens, UniProt Q9Y603 1-341)
# T8 sequence: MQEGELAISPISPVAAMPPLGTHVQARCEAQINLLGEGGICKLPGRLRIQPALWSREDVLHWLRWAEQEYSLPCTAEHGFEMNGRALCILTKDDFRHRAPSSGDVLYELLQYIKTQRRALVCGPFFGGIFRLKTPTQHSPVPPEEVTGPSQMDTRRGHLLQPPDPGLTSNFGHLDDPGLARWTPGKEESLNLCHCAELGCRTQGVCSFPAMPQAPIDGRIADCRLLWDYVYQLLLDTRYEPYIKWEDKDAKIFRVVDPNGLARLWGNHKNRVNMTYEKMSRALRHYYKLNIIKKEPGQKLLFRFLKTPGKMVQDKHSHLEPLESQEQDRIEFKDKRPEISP
# Procedure, shortened: as §1
# [10] = biological target: T9, ETV3 (Homo sapiens, UniProt P41162-2 1-143)
# T9 sequence: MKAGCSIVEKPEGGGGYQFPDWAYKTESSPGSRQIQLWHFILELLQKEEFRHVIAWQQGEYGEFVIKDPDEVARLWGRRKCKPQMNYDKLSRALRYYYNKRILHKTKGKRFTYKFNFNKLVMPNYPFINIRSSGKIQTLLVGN
# Procedure, shortened: as §1
# Sequence of SPIB (Q01892 whole entry): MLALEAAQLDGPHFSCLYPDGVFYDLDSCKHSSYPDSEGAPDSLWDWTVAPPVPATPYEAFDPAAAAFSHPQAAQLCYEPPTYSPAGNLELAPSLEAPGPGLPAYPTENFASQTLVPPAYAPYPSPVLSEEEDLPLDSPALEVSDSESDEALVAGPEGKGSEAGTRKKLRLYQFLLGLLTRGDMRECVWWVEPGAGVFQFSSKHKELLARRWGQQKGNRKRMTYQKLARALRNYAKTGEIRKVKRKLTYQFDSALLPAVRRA
sequence,measurement,setting,value
GCAGCC,binding signal,[1],"1.01 fold enrichment (6-mer frequency, TF over GST control)"
same,binding signal,[2],"1.05 fold enrichment (6-mer frequency, TF over GST control)"
same,binding signal,[3],"1.04 fold enrichment (6-mer frequency, TF over GST control)"
same,binding signal,[4],"1.03 fold enrichment (6-mer frequency, TF over GST control)"
same,binding signal,[5],"1.08 fold enrichment (6-mer frequency, TF over GST control)"
same,binding signal,[6],"1.03 fold enrichment (6-mer frequency, TF over GST control)"
same,binding signal,[7],"1.03 fold enrichment (6-mer frequency, TF over GST control)"
same,binding signal,[8],"1.11 fold enrichment (6-mer frequency, TF over GST control)"
same,binding signal,[9],"1.02 fold enrichment (6-mer frequency, TF over GST control)"
same,binding signal,[10],"1 fold enrichment (6-mer frequency, TF over GST control)"
